# CCHF vOTU inh: blocks the CCHF virus ovarian tumor domain protease; inhibition, % at 11.5 µM; CCHFV vOTU protease, Pep-AMC fluorescence; actives 0.55% (n = 370,000); AID 651958; in the data active = inhibition above about 30%; also: 0% = vehicle wells with enzyme and 100% = no enzyme wells
# BoNT F protease: inhibitors of Botulinum neurotoxin F light chain protease; Multiplex microsphere protease cleavage assay, flow cytometry; inhibition, % at 10 µM; actives 0.22% (n = 360,000); AID 588497; in the data active = inhibition above about 35%, passing the limit was not always enough; inconclusive = no clear call, values can overlap the other calls; also: plate controls were buffer without enzyme for full effect and enzyme alone for no effect
# Anthrax LF inh2: anthrax lethal factor protease inhibition; multiplex microsphere protease cleavage assay, LF; P15917; actives 0.12% (n = 360,000); inhibition, % at 10 µM; AID 588501; also: plate controls were buffer without enzyme for full effect and enzyme alone for no effect
# Bead autofluor: compound fluorescence in toxin protease inhibitor counterscreen; actives 3.1% (n = 360,000); AID 624483; compound autofluorescence counterscreen, microsphere flow cytometry; hits give high values; fluorescence intensity (concentration not given with the values); in the data active = fluorescence intensity above about 16000; inconclusive = no clear call, values can overlap the other calls
# 3CLpro inhibitor: SARS-CoV 3CLpro protease inhibition; P0C6X7; actives 0.14% (n = 290,000); inhibition, % at 6 µM; recombinant SARS-CoV 3CLpro, quenched FRET peptide cleavage; in the data active = inhibition above about 12%
# BoNT A protease: BoNT A light chain protease inhibition | multiplex microsphere protease substrate cleavage, flow cytometry | inhibition, % at 10 µM | actives 0.17% (n = 360,000); also: plate controls were buffer without enzyme for full effect and enzyme alone for no effect
# Numbers without * were called inactive; u = inconclusive; x = no result given. An excerpt weighted towards active compounds, which were near 3.9% of everything screened. Rule as the data show it, unless noted: active = inhibition above about 30%; inconclusive = no clear call, values can overlap the other calls; inactive = below that.
SMILES,CCHF vOTU inh,BoNT F protease,Anthrax LF inh2,Bead autofluor,3CLpro inhibitor,BoNT A protease
O=C(c1ccncc1)N(Cc1ccco1)Cc1cc2ccccc2[nH]c1=O,2,2,0,22113*,3,2
Fc1cc(F)c(CSc2nnc(-c3cccnc3)n2Cc2ccccc2)cc1F,7,x,x,x,x,x
CSCCCNC(=O)c1oc(=O)c2ccccc2c1-c1ccc(C)cc1,1,x,x,x,x,x
COc1ccc(C(C(=O)N(C)C2CCCC2)N(Cc2ccc(F)cc2)C(=O)c2sccc2Cl)cc1OC (centres undefined),1,x,x,x,x,x
CCCN(C(=O)CCc1cn(CCC)c2ccccc12)c1ccc(Oc2cccnc2)cc1,12,x,x,x,x,x
CC(C)CNC(=O)OCc1cn(Cc2ccccc2C(F)(F)F)nn1,-5,x,x,x,x,x
COC(=O)C[C@H]1CC[C@H]2[C@H](COc3ccc(NS(=O)(=O)c4ccccc4C)cc3C(=O)N2C)O1,1,x,x,x,x,x
CCCn1c(SCC(=O)N2CCc3ccccc3C2)nc2c1c(=O)n(C)c(=O)n2C,-5,-1,-1,23593*,0,-1
CCCCn1c(O)c(C(C)=NCc2ccc(F)cc2)c(=O)[nH]c1=O,-5,-4,-1,23819*,-2,-1
Cc1ccc(S(=O)(=O)N2CCN(C(=O)C3COc4ccccc4O3)CC2)cc1C (centres undefined),-16,5,-3,19329*,5,u
O=C(O)COc1ccccc1C=NNc1ccc([N+](=O)[O-])cc1S(=O)(=O)Nc1ccc(Cl)cc1,22,-9,6,3646,x,0
CN(c1ccccc1)S(=O)(=O)c1ccc(C(=O)Nc2cccc(S(=O)(=O)N3CCOCC3)c2)cc1,-1,-4,0,3450,x,0
O=C(NCc1ccc2c(c1)OCO2)C1CCN(S(=O)(=O)N2CCCCC2)CC1,-3,3,2,10814,1,0
O=S(=O)(Nc1nccs1)c1ccc(NS(=O)(=O)c2cccs2)cc1,9,10,-15,19362*,-2,6
O=c1[nH]ncc(N/N=C/c2ccccc2)c1Cl,1,1,2,15870,-7,1
CC1CCC(NC(=O)C2c3ccccc3C(=O)N2CCCN2CCOCC2)CC1 (centres undefined),-4,-3,-2,24072*,0,u
CSc1n[nH]c(-c2cccs2)n1,3,x,x,x,x,x
COc1ccc(C#Cc2c(-c3ccccc3OC)oc3ccccc23)cc1,3,x,x,x,x,x
COc1ccc(N2CCN(Cc3nc4ccsc4c(=O)[nH]3)CC2)cc1,-6,-2,-1,20654*,3,0
CC(=O)NC1CCCCN(C(C)C)C1=O (centres undefined),-7,x,x,x,x,x
O=C(NC1=C(Nc2ccc(Cl)cc2)C(=O)c2ccccc2C1=O)c1ccccc1,18,-7,-2,2563,1,-2
CCOC(=O)N1CCC(Nc2c(NCCN3CCN(Cc4ccccc4)CC3)c(=O)c2=O)CC1,x,2,1,21681*,-1,2
CCCCCCCCCS(=O)(=O)N/N=C/c1cccc([N+](=O)[O-])c1,14,1,-2,19668*,1,3
O=C(O)c1ccc(-n2nnnc2SCc2ccccc2)cc1,4,-1,4,9113,7,0
Clc1ccc(C2=NN(c3ccccc3)C(c3ccco3)C2)cc1 (centres undefined),-25,x,x,x,5,x
SMILES,CCHF vOTU inh,BoNT F protease,Anthrax LF inh2,Bead autofluor,3CLpro inhibitor,BoNT A protease
Cc1cccc(OCc2nnc(N)s2)c1,-2,-3,-4,24413*,-1,u
COc1ccc(N2C(=O)CSC2c2ccc3c(c2)OCO3)cc1 (centres undefined),7,-2,2,16403*,-1,-1
Cc1ccc(-c2noc(CSc3nnc(-c4ccncc4)n3-c3ccc(C)cc3)n2)cc1,-2,-11,0,24919*,2,-7
CCN(CC)C(=O)CC[C@H]1CC[C@]2(CCCN(Cc3nccs3)C2)O1,5,x,x,x,x,x
COc1ccc(CNC(=O)c2cc(-c3ccccc3)c(N3CCOCC3)s2)cc1OC,6,x,x,x,x,x
CCN1CCN(C(=O)c2cn(CCOC)c(=O)c3c2c2ccccc2n3C)CC1,-24,5,-8,21067*,-1,4
C#CCN1CC(N2CCN(CCO)CC2)CS1(=O)=O (centres undefined),-9,x,x,x,x,x
O=[N+]([O-])c1cc(F)c(N2CCOCC2)cc1N1CCCCC1,-3,-8,-2,24982*,4,-5
COc1cc2c(cc1OC)C(c1ccc(-c3ccc(Cl)cc3Cl)o1)=NCC2,4,-6,7,u,-12,u
C=CCN1C(=O)[C@@H](CC(=O)NCc2ccc(OC)c(OC)c2)[C@]2(C(=O)OC)CCCCC=C12,-4,x,x,x,x,x
Cc1cccc(NC(=O)C2CCCN(c3nnc(-n4cccc4)s3)C2)c1C (centres undefined),21,x,x,x,x,x
CCn1c(C)cc2c(c1=O)C(c1ccccc1)C(C(=O)OC)=C(N)O2 (centres undefined),3,-1,0,23918*,2,0
CCOC(=O)C1CCN(C(=O)c2cccc(NC(=O)C(CC)CC)c2)CC1,-9,-10,0,4408,-4,0
CCOP(=O)(OCC)c1nc(/C=C/c2ccccc2)oc1NCc1ccc(OC)cc1,-290,-7,-14,24914*,4,-6
COC(=O)c1ccccc1NC(=O)Oc1ccc(C(C)C)cc1,x,-4,-3,24059*,0,-1
CCN(CC)S(=O)(=O)c1ccc(N2CCCCC2)c(NC(=O)/C=C/c2ccc(OC)c(OC)c2)c1,-2,34,0,2267,-2,4
CN(C)/N=C/c1c(O)ccc2ccccc12,20,-5,-3,2910,0,0
O=C(C1CCN(c2ncnc3c2sc2cccc(F)c23)CC1)N1CCCCC1,0,x,x,x,x,x
COc1cccc(CNn2cnnc2)c1OCc1ccc(F)cc1,-5,-4,5,9146,5,0
c1ccc(Cc2nnc3sc(Nc4ccccc4)nn23)cc1,1,-3,0,16579*,-10,u
CSC1=C(C#N)C(c2ccccc2C)C(C#N)=C(N)N1 (centres undefined),-8,-5,0,23095*,-2,u
O=C(CSc1nnnn1-c1ccccc1)N1CCc2ccccc2C1,-2,0,-2,22363*,-4,-1
O=C(N/N=C/c1cccs1)C1CC(=O)N(c2ccccc2)C1 (centres undefined),15,3,-2,20162*,3,1

# Bioassay records: PubChem BioAssay, several laboratories
